# Test results as given in PubChem BioAssay (EPA / NIEHS).
# Records with an inconclusive call do not appear. The source made the active and inactive calls. The calls were made as follows: active = hit-call score of the fitted dose curve at least 0.9, where 1 is the maximum; inconclusive = response in the unintended direction; inactive = score below 0.9.
# Experiments:
# [1] = TOX21_p53_BLA_p5_viability: Viability Assessment in the Tox21 HCT-116 p53 Agonism Beta-lactamase Assay, Phase 5 (AID 2283600)
# Outline: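 HCT-116 p53 beta-lactamase reporter cells, 4000/well, were exposed to compound (pin transfer, 217-fold dilution) for 16 hours at 37C. Cellular ATP was read by CellTiter-Glo luminescence after 30 min at room temperature.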
# [2] = target: Cellular tumor antigen p53 (Homo sapiens) (UniProt P04637); experiment: TOX21_p53_BLA_p4_ratio: Tox21 HCT-116 p53 Agonism Beta-lactamase Assay, Ratio, Phase 4 (AID 2283601)
# Sequence of Cellular tumor antigen p53 (Homo sapiens) (P04637 whole entry, looked up): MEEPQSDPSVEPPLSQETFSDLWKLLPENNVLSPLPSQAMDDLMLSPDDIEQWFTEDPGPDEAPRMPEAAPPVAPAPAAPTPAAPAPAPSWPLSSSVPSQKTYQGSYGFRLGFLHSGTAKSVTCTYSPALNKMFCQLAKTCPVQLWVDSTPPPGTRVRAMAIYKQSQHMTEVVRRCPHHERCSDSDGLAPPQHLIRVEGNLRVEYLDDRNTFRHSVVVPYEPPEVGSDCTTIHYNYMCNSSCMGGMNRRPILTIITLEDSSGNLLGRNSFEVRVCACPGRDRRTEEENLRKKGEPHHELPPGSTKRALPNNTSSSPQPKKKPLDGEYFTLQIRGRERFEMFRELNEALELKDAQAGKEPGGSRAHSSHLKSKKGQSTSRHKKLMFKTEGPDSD
# Outline: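 HCT-116 p53 beta-lactamase reporter cells (4000/well) preincubated 5 h, then compound (217-fold dilution of DMSO stock) for 16 h at 37C. CCF4-AM substrate added 2 h at room temperature; 460/530 nm emission ratio fitted upward versus DMSO.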
SMILES,outcome [1],outcome [2],AC50 [2],AC50 [1]
NCCCOCCOCCOCCCN,inactive,inactive,,
CCOC(=O)CCCCCCCCC(=O)OCC,inactive,inactive,,
O=S(=O)(O)c1cc(S(=O)(=O)O)c2c(N=Nc3ccccc3)c(O)ccc2c1,inactive,inactive,,
CCCCCCCCCC(=O)OCC,inactive,inactive,,
CC(=O)c1ccc(O)cc1,inactive,inactive,,
CC(CCO)CC(C)(C)C (stereo not drawn),inactive,inactive,,
NCCN1CCNCC1,inactive,inactive,,
CC(C)(CO)CO,inactive,inactive,,
CCCC(O)C(CC)CO (stereo not drawn),inactive,inactive,,
CC(C)Cc1ccccc1,inactive,inactive,,
O=C(C=Cc1ccccc1)OCCCc1ccccc1,inactive,inactive,,
CCC(C)(C)c1cc(O)c(C(C)(C)CC)cc1O,inactive,inactive,,
C=C(C)C(=O)OCCC[Si](OC)(OC)OC,inactive,inactive,,
CCC(=O)OC(C)(C)C1CC=C(C)CC1 (stereo not drawn),inactive,inactive,,
COc1ccc(OC)cc1,inactive,inactive,,
NC(=O)c1cccnc1,inactive,inactive,,
CCCO[Si](OCCC)(OCCC)OCCC,inactive,inactive,,
CCCCCCCCCOS(=O)(=O)O,inactive,inactive,,
CN(C)CCCNCCCN(C)C,inactive,inactive,,
CC(C)N1C(=O)c2ccccc2C1=O,inactive,inactive,,
CC(C)C(=O)OCC=Cc1ccccc1,inactive,inactive,,
C=CCOC(=O)/C=C\C(=O)OCC=C,inactive,inactive,,

SMILES,outcome [1],outcome [2],AC50 [2],AC50 [1]
O=[N+]([O-])c1cc(N(CCO)CCO)ccc1NCCO,inactive,inactive,,
CCNC(=S)NCC,inactive,inactive,,
N=C1N=C(N)c2ccccc21,inactive,inactive,,
CC(=O)Oc1c(C)c(C)c2c(c1C)CC[C@@](C)(CCC[C@H](C)CCC[C@H](C)CCCC(C)C)O2,inactive,inactive,,
O=C(Nc1cccc(Cl)c1)OCC#CCCl,inactive,,19.6 µM (active),
CC1=CCC(C(C)(C)O)CC1 (stereo not drawn),inactive,inactive,,
C=COCC1CCC(COC=C)CC1 (stereo not drawn),inactive,inactive,,
CN(C)C,inactive,inactive,,
CC(=O)c1ccc2ccccc2c1,inactive,inactive,,
C=CCCCCCCCCC(=O)OCC,inactive,inactive,,
CCCCCCCC1CCCC1=O (stereo not drawn),inactive,inactive,,
CC(O)COCC(C)O (stereo not drawn),inactive,inactive,,
CC(=O)CC(C)(C)C1CCCCC1,inactive,inactive,,
CN(C)c1ccc(C=O)cc1,inactive,inactive,,
CC(CO)c1ccccc1 (stereo not drawn),inactive,inactive,,
CCC(C)COC(=O)CC(C)C (stereo not drawn),inactive,inactive,,
COC(=O)c1cccc(C(=O)OC)c1,inactive,inactive,,
C[C@H](CCC(=O)O)[C@H]1CC[C@H]2[C@@H]3CC[C@@H]4C[C@H](O)CC[C@]4(C)[C@H]3CC[C@]12C,,inactive,,16.3 µM (active)
CCCCCCOC(C)=O,inactive,inactive,,
CC(C)COC(=O)c1ccccc1,inactive,inactive,,
CC1=CC(C)C(C=O)C(C)C1 (stereo not drawn) (tested in a mixture with another compound),inactive,inactive,,
CC/C=C\CCCCO,inactive,inactive,,

SMILES,outcome [1],outcome [2],AC50 [2],AC50 [1]
CCCCOC(=O)C(C)OC(=O)CCC (stereo not drawn),inactive,inactive,,
[Na+],inactive,inactive,,
O=S(=O)(O)CCCN1CCOCC1,inactive,inactive,,
CCCCCCCCOS(=O)(=O)O,inactive,inactive,,
Nc1ccn([C@H]2CC[C@@H](CO)O2)c(=O)n1,inactive,inactive,,
CC1(C)CC(N)CC(C)(CN)C1 (stereo not drawn),inactive,inactive,,
O=S1(=O)CC=CC1,inactive,inactive,,
CCCCCC(=O)O[C@]1(C(C)=O)CC[C@H]2[C@@H]3CCC4=CC(=O)CC[C@]4(C)[C@H]3CC[C@@]21C,inactive,inactive,,
CCOc1ccc(NC(C)=O)cc1,inactive,inactive,,
COc1ccccc1NC(=O)CC(C)=O,inactive,inactive,,
FC(F)(F)c1ccc(Cl)c(Cl)c1,inactive,inactive,,
CC1=CCC(C(C)C)=CC1,inactive,inactive,,
CC1=CC(O)CC(C)(C)C1 (stereo not drawn),inactive,inactive,,
NC(=O)NC(N)=O,inactive,inactive,,
CCCCCCC(O)CCOC(C)=O (stereo not drawn),inactive,inactive,,
OCCCO,inactive,inactive,,
CC(C)(C)C1CCC(O)CC1 (stereo not drawn),inactive,inactive,,
CNC(=C[N+](=O)[O-])NCCSCc1ccc(CN(C)C)o1,inactive,inactive,,
Nc1cc([N+](=O)[O-])ccc1C(=O)O,inactive,inactive,,
Cc1cc(O)c2c(c1)C(=O)c1cc(O)cc(O)c1C2=O,inactive,inactive,,
